# Test results published in PubChem BioAssay (Tox21).
# Records with an inconclusive call do not appear. Where a call stands in place of a potency, no number is given. Values without a mark were called inactive. Calls of active or inactive are those of the source. Calls come from the whole dose curve; as a rule, active = well fitted cell-killing curve with a large enough effect in the repeat runs; inconclusive = weak or mixed curves, or effect the other way; inactive = flat fitted curve, though single readings scatter.
# Test: cAMP Responsive Elements (CRE) small molecule antagonists, cell-based qHTS assay: qHTS cell viability counter screen (AID 2060913); note: nearly all actives have a fitted effect of over 40% in size
# Conditions: CRE-bla HEK293T viability, CellTiter-Glo luminescence, 5 h; series mostly up to 92.4 µM
# Summary of the method: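 CRE-bla HEK293T cells were seeded in assay medium with 10% dialyzed FBS, incubated 18 hrs at 37 C, then exposed to compounds plus 0.25 uM final NKH477 for 3 hrs. Viability was read by CellTiter-Glo luminescence after 30 min, in the same wells.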
# Potency is the fitted concentration of half-maximal effect.
SMILES,Potency,"viability change, negative = cytotoxic"
CCC(=O)OCCc1ccccc1,inactive,
CC1=NN(c2cccc(S(=O)(=O)O)c2)C(=O)C1,inactive,
CC/C=C\CCCCCCCCCCOC(C)=O,inactive,
O=c1cc(-c2ccc(O)cc2)oc2cc(O)cc(O)c12,inactive,
CCCCOCCOC(=O)c1cccnc1,inactive,
CCN(CCC#N)c1ccc(N=Nc2c(Cl)cc([N+](=O)[O-])cc2Cl)cc1,inactive,
Nc1ccccc1[N+](=O)[O-],inactive,
Cc1cn([C@@H]2O[C@H](CO)[C@@H](O)[C@@H]2F)c(=O)[nH]c1=O,inactive,
CC/C=C\CCCCO,inactive,
CCC(CO)(CO)CO,inactive,
COc1c(N2CCNC(C)C2)c(F)cc2c(=O)c(C(=O)O)cn(C3CC3)c12 (stereo not given),inactive,
CCCCCCCOC(C)=O,inactive,
CC(=O)Nc1ccc(OCC(O)CNC(C)C)cc1 (stereo not given),inactive,
O=C1c2c(O)ccc([N+](=O)[O-])c2C(=O)c2c([N+](=O)[O-])ccc(O)c21,27.1 µM (active),
CC(=O)Nc1c(I)cc(I)c(C(=O)O)c1I,inactive,
CC(C)[N+](C)(C)CC(O)COc1cccc2ccccc12 (stereo not given),inactive,
CN(C)CCOC(C)(c1ccccc1)c1ccccn1 (stereo not given),inactive,
CCO[Si](CCCN)(OCC)OCC,inactive,
O=[N+]([O-])c1ccc2c(c1)Cc1ccccc1-2,inactive,
CCN(CC)c1ccc(C(=C2C=CC(=[N+](CC)CC)C=C2)c2ccc(S(=O)(=O)O)cc2S(=O)(=O)[O-])cc1,27.3 µM (active),

SMILES,Potency,"viability change, negative = cytotoxic"
CC(C)(N)C#N,inactive,
O=C(O)C(=O)Nc1cccc(-c2nn[nH]n2)c1,inactive,
CCCCN(CCCC)CCCC,inactive,
O=C(NCc1ncc(C(F)(F)F)cc1Cl)c1c(Cl)cccc1Cl,inactive,
CCCCc1ccc2c(n1)[C@@H](c1ccc(OC)cc1C[C@H](C)C(=O)O)[C@H](C(=O)O)[C@H]2c1ccc2c(c1)OCO2,inactive,
CC(=O)Oc1ccccc1C(=O)Nc1ncc([N+](=O)[O-])s1,7.5 µM (active),
COc1ccc(OC)c(Cl)c1,inactive,
CC(=O)OCCC(C)CC(C)(C)C (stereo not given),inactive,
CN(C)CCOCCN(C)CCO,inactive,
C=CC(=O)O,inactive,
CC(NN)c1ccccc1 (stereo not given),,-0.733% [at 18.9 µM]
CC(=O)Oc1cccc(O)c1,inactive,
CC(=O)OCC(=O)[C@@]1(O)[C@H](C)C[C@H]2[C@@H]3CCC4=CC(=O)C=C[C@]4(C)[C@@]3(F)[C@@H](O)C[C@@]21C,inactive,
CCc1cccc(CC)c1NC(=O)CN(CC(=O)O)CC(=O)O,inactive,
CC(C)C[C@H](NC(=O)[C@H](Cc1ccccc1)NC(=O)c1cnccn1)B(O)O,inactive,
CC(C)COC(=O)CC(C(=O)OCC(C)C)S(=O)(=O)O (stereo not given),inactive,
C=CC(=O)OCC1CC2CC1C1CCC(COC(=O)C=C)C21 (stereo not given),inactive,
CN(C)[C@@H]1C(=O)C(C(=O)NCN2CCCC2)=C(O)[C@@]2(O)C(=O)C3=C(O)c4c(O)cccc4[C@@](C)(O)C3C[C@@H]12 (stereo not given in full),inactive,
Clc1cc(Cl)c(Cl)cc1Cl,inactive,
CCOc1cc(N)c(Cl)cc1C(=O)NCC1CN(Cc2ccc(F)cc2)CCO1 (stereo not given),inactive,
